# Results filed as inconclusive are left out. A call without a number means that no potency is given here. Activity calls are given as the source filed them. Calls come from the whole dose curve; as a rule, active = well fitted curve in the direction sought with a large enough effect; inconclusive = small, poorly fitted or top-dose-only effect, or another doubt; inactive = no such curve, though single readings can be large; an effect the other way counts as inactive or inconclusive.
# Legend:
# [1] = target: Glutathione peroxidase 1 (Homo sapiens) (UniProt P07203); assay: Primary qHTS Assay for Inhibitors of Recombinant Selenoprotein Glutathione Peroxidase 1 (GPX1) (AID 1845191); settings: recombinant GPX1, GR-coupled NADPH fluorescence, 15 min; series mostly up to 48.8 µM; note: nearly all actives have a fitted effect of over 65% in size; note: potency is the fitted concentration of half-maximal effect
# How it was run: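 GPX1 10 nM, GR 100 nM, GSH 1 mM, NADPH 0.5 mM, CHP 0.5 mM (final). 30-min cpd preincubation, RT. Ex340/Em450 read t=0, t=15 min.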
# [2] = target: Phospholipid hydroperoxide glutathione peroxidase GPX4 (Homo sapiens) (UniProt P36969); assay: Primary qHTS Assay for Inhibitors of Recombinant Selenoprotein Glutathione Peroxidase 4 (GPX4) (AID 1845192); settings: recombinant GPX4, GR-coupled NADPH fluorescence, 15 min; series mostly up to 50 µM; note: nearly all actives have a fitted effect of over 65% in size
# How it was run: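 qHTS, GR-coupled: GPX4 200 nM + cpd 30 min RT → GSH 1 mM, NADPH 0.5 mM, GR 100 nM → CHP 0.5 mM start; fluor 340/450 at t0 and t15 min; no-enzyme wells as control.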
# [3] = Quantitative High-Throughput drug screen in 47 multiple myeloma cell lines against the NCATS MIPE library collection: FR4_PLB cell viability assay (AID 1918924; note: nearly all actives have a fitted effect of over 35% in size); settings: FR4_PLB myeloma cells viability, CellTiter-Glo ATP, 48 h; series mostly up to 45.8 µM
# How it was run: (§1)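 Relative luminescence from CellTiter-Glo served as the viability signal, referenced to DMSO-treated (100%) and cell-free medium (0%) controls. Treatment lasted 48 hours at 37C with 500 cells per well.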
# [4] = Quantitative High-Throughput drug screen in 47 multiple myeloma cell lines against the NCATS MIPE library collection: Delta47_JCRB cell viability assay (AID 1918925; note: nearly all actives have a fitted effect of over 45% in size); settings: Delta47 myeloma viability, CellTiter-Glo ATP, 48 h; series mostly up to 45.8 µM
# How it was run: (§2)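 CellTiter-Glo ATP luminescence gave viability after 48 h compound treatment at 37C of 500 multiple myeloma cells per well. Normalisation used DMSO-only wells as 100% and media-only wells as 0% viability; primary qHTS of approved and investigational drugs.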
# [5] = Quantitative High-Throughput drug screen in 47 multiple myeloma cell lines against the NCATS MIPE library collection: AMO1_DSMZ cell viability assay (AID 1918927; note: nearly all actives have a fitted effect of over 30% in size); settings: AMO1 myeloma cells viability, CellTiter-Glo ATP luminescence, 48 h; series mostly up to 45.8 µM
# How it was run: as §2
# [6] = Quantitative High-Throughput drug screen in 47 multiple myeloma cell lines against the NCATS MIPE library collection: ARP1_JJKsccF8 cell viability assay (AID 1918928; note: nearly all actives have a fitted effect of over 40% in size); settings: ARP1 myeloma cells viability, CellTiter-Glo ATP, 48 h; series mostly up to 45.8 µM
# How it was run: (§3)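 Viability screen: myeloma cells (500/well) incubated 48 h at 37 °C, humidified 5% CO2, with pinned library compounds; CellTiter-Glo added, luminescence read; DMSO wells set 100%, medium-only wells 0%.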
# [7] = Quantitative High-Throughput drug screen in 47 multiple myeloma cell lines against the NCATS MIPE library collection: ARD_JJKsccE7 cell viability assay (AID 1918929); settings: ARD myeloma cell line viability, CellTiter-Glo, 48 h; series mostly up to 45.8 µM
# How it was run: as §2
# [8] = Quantitative High-Throughput drug screen in 47 multiple myeloma cell lines against the NCATS MIPE library collection: Karpas620_DSMZ cell viability assay (AID 1918959); settings: Karpas620 myeloma viability, CellTiter-Glo ATP luminescence, 48 h; series mostly up to 45.8 µM; note: nearly all actives have a fitted effect of over 30% in size
# How it was run: as §1
# [9] = Quantitative High-Throughput drug screen in 47 multiple myeloma cell lines against the NCATS MIPE library collection: KMM1_JCRB cell viability assay (AID 1918960); settings: KMM1 myeloma viability, CellTiter-Glo ATP luminescence, 48 h; series mostly up to 45.8 µM; note: nearly all actives have a fitted effect of over 30% in size
# How it was run: as §3
# [10] = Quantitative High-Throughput drug screen in 47 multiple myeloma cell lines against the NCATS MIPE library collection: Karpas417_ECACC cell viability assay (AID 1918961); settings: Karpas417 myeloma viability, CellTiter-Glo ATP luminescence, 48 h; series mostly up to 45.8 µM
# How it was run: as §1
# [11] = Quantitative High-Throughput drug screen in 47 multiple myeloma cell lines against the NCATS MIPE library collection: KHM11_PLB cell viability assay (AID 1918962); settings: KHM11 myeloma cell viability, CellTiter-Glo ATP luminescence, 48 h; series mostly up to 45.8 µM; note: nearly all actives have a fitted effect of over 35% in size
# How it was run: as §1
# [12] = Quantitative High-Throughput drug screen in 47 multiple myeloma cell lines against the NCATS MIPE library collection: JIM1_ECACC cell viability assay (AID 1918964); settings: JIM1 myeloma viability, CellTiter-Glo ATP luminescence, 48 h; series mostly up to 45.8 µM
# How it was run: as §2
# [13] = target: Luciferin 4-monooxygenase (Photinus pyralis) (UniProt P08659); assay: Primary firefly luciferase (FLuc) qHTS assay for identification of artifact compounds. (AID 1845220); settings: purified firefly luciferase, luminescence, 5 min; series mostly up to 54.1 µM; note: nearly all actives have a fitted effect of over 60% in size
# How it was run: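 In this counter-screen for luciferase artifacts, test compounds met substrate (10 uM each luciferin and ATP) before 10 nM enzyme started the reaction. Light output was measured 5 min later.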
# [14] = tested on: Nanoluciferase (engineered Oplophorus gracilirostris luciferase); assay: Primary Nanoluciferase (NLuc) qHTS assay for identification of artifact compounds. (AID 1845222); settings: NLuc-conditioned medium, Nano-Glo luminescence, 5 min; series mostly up to 54.1 µM;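 note: NLuc secreted into diluted conditioned medium of S16 cells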
# How it was run: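 Using secreted nanoluciferase in S16 culture medium (0.22 um filtered, 1:55 dilution), compounds were preincubated 15 min at RT. Signal was generated with Nano-Glo reagent (1:100) over 5 min.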
# Sequence of Glutathione peroxidase 1 (Homo sapiens) (P07203 whole entry, looked up): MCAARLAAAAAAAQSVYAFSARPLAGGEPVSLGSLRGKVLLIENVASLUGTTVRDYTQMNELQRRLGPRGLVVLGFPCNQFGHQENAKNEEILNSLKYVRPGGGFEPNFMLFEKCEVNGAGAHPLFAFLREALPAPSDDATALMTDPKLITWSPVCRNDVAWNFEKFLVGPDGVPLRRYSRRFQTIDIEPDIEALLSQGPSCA
# Sequence of Phospholipid hydroperoxide glutathione peroxidase GPX4 (Homo sapiens) (P36969 whole entry, looked up): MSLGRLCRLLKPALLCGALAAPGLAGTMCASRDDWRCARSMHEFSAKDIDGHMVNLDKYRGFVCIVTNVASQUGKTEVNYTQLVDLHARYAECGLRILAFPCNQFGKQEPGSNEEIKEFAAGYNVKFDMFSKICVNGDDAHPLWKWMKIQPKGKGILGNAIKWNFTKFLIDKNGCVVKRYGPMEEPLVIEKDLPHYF
structure (smiles),measurement,setting,value
NC(=O)c1cc([N+](=O)[O-])cc([N+](=O)[O-])c1,Potency,[1],inactive
same,Potency,[2],inactive
C[C@@H]1CC2=CC(=O)CC[C@@H]2[C@H]2CC[C@@]3(C)[C@@H](CC[C@]3(C)O)[C@@H]21,Potency,[1],inactive
same,Potency,[2],inactive
COc1c2c(cc3c1OCO3)CCN(C)C2,Potency,[1],inactive
same,Potency,[2],inactive
O=c1oc2ccccc2c(O)c1Cc1c(O)c2ccccc2oc1=O,Potency,[1],inactive
same,Potency,[2],inactive
C[C@@H](N)[C@@H](O)c1ccccc1,Potency,[2],inactive
C#CC(O)(C=CCl)CC (configuration not stated),Potency,[1],inactive
same,Potency,[2],inactive
CC(C)C[C@H](CN)CC(=O)O,Potency,[1],inactive
same,Potency,[2],inactive
same,Potency,[3],inactive
same,Potency,[4],inactive
same,Potency,[5],inactive
same,Potency,[6],inactive
same,Potency,[7],inactive
same,Potency,[8],inactive
same,Potency,[9],inactive
same,Potency,[10],inactive
same,Potency,[11],inactive
same,outcome,[12],inactive
CC(=O)OCC1=C(C(=O)O)N2C(=O)[C@@H](N)[C@H]2SC1,Potency,[1],12.8 µM (active)
same,outcome,[13],inactive
same,outcome,[14],inactive
Oc1ccc(Cl)cc1,Potency,[1],inactive
same,Potency,[2],inactive
CCOC(=O)CC(SP(=S)(OC)OC)C(=O)OCC (configuration not stated),Potency,[2],inactive
O=c1c(C2CC(c3ccc(-c4ccc(Br)cc4)cc3)Cc3ccccc32)c(O)sc2ccccc12 (configuration not stated),Potency,[1],22.7 µM (active)
same,Potency,[2],inactive
CCC(C)C(C)(COC(N)=O)COC(N)=O (configuration not stated),Potency,[1],inactive
same,Potency,[2],inactive
O=C(Nc1ccc(Br)cc1)c1cc(Br)cc(Br)c1O,Potency,[2],inactive
COC(=O)C(c1ccccc1)C1CCCCN1 (configuration not stated),Potency,[1],inactive
same,Potency,[2],inactive
COP(=S)(OC)Oc1cc(Cl)c(Cl)cc1Cl,Potency,[1],inactive
same,Potency,[2],inactive
CCC(CC)(CNC(=O)CCCO)c1cccc(OC)c1,Potency,[1],inactive
same,Potency,[2],inactive
CC(C)(C)NCC(O)c1cc(Cl)c(N)c(C(F)(F)F)c1 (configuration not stated),Potency,[1],inactive
same,Potency,[2],inactive

# — PubChem BioAssay (NCATS)
